FMDV antiviral – foot and mouth disease virus antiviral activity. FMDV antiviral cell-based qHTS. Potency, µM (highest dose often 57.9 µM), most hits filed as inhibitors. 410,000 tested, 1.2% active. AID 1159524; calls by dose curve; tested in HEK293T cells; also: read-out not given here; nearly all actives have a fitted effect of over 45% in size
MARV entry inh – blocks Marburg virus binding to or entry into cells. 300,000 tested, 1.8% active. Marburg virus pseudotyped entry inhibition, cell reporter. Potency, µM (top dose mostly 37.8 µM), usual class: inhibitors; calls by dose curve; tested in HEK293 cells
Shiga inhibitor – blocks Shiga toxin action in Vero cells; Vero cells, Shiga toxin protein synthesis inhibition reporter; inhibition, % at 38.7 µM; 290,000 tested, 9.2% active; AID 2315; in the data active = inhibition mostly above about 28%, no sharp cut-off; inactive = mostly below about 43%
HCV inhibitor – HCV inhibition; Huh7.5.1 HCVcc-Cre infection, luciferase reporter, 44 h; Potency, µM (titrated, usually from 41.8 µM), most hits filed as inhibitors; 340,000 tested, 3.4% active; active = well fitted inhibition curve with a large enough effect; inconclusive = small, poorly fitted or top-dose-only effect, or another doubt; inactive = no such curve, though single readings can be large or run the other way
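HCVcc-Cre virus at an moi near 0.5 was added right after compound to cells cultured 4 h from seeding (1,000 cells/well). Luciferase activity was determined 44 h later, 15 min after substrate addition at RT.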
CHX counter – counter-screen for Shiga toxin inhibitors: cycloheximide protein synthesis inhibition; cell reporter, cycloheximide protein synthesis inhibition counterscreen; max response, %; 300,000 tested, 12% active; AID 2314; in the data active = max response mostly above about 13%, no sharp cut-off; inactive = mostly below about 14%; also: read at 38.3 µM for the half of the compounds with a filed dose
Lassa entry inh – inhibitors of Lassa virus binding or cell entry. Lassa virus pseudotype entry inhibition, cell reporter. Potency, µM (highest dose often 37.9 µM), usual class: inhibitors. 300,000 tested, 1.2% active; calls by dose curve; tested in HEK293 cells; also: nearly all actives have a fitted effect of over 50% in size
Each line names hits and unclear results; the compound was inactive in the other large screens; ! = not active in a repeat. Most compounds without a hit are left out; they make up all but 13% or so of the library.

CCN(CC)CCOC(=O)c1cc(Cl)c(N)cc1OC	MARV entry inh 13µM!, HCV inhibitor 4.5µM, Lassa entry inh inconclusive (no result: Shiga inhibitor, CHX counter)
COc1ccc(OCCn2cncn2)cc1	none
COC(=O)c1ccc(-c2csc(NC(=O)c3ccc(S(=O)(=O)N4CCc5ccccc5C4)cc3)n2)cc1	HCV inhibitor inconclusive
c1ccc(Cc2nc3ccccc3[nH]2)cc1	none (no result: MARV entry inh, Lassa entry inh)
COCCNC(=O)/C(C#N)=C/c1cc(C)n(C2CCCCC2)c1C	MARV entry inh inconclusive, Shiga inhibitor 69, CHX counter 28, Lassa entry inh inconclusive
Cc1ncc2c(c1CNC(=O)c1ccc3c(c1)OCO3)CCN(C(=O)c1cnsn1)C2	none (no result: MARV entry inh, Shiga inhibitor, HCV inhibitor, CHX counter, Lassa entry inh)
C/C(=C\c1ccccc1)C(=O)NCCc1ccccc1	MARV entry inh inconclusive, Shiga inhibitor 65.7, CHX counter 30.8, Lassa entry inh inconclusive
COc1cccc(C(=O)NCCSCc2c(F)cccc2Cl)c1	CHX counter 22 (no result: Shiga inhibitor)
C[C@]1(C(=O)O)Cc2oncc2C[C@@H]1C(=O)O	none
CN1CCS/C1=C/C=C1\SC(=S)N(CC(=O)O)C1=O	none
C1=C(c2ccccc2)CCNC1	MARV entry inh inconclusive, Lassa entry inh inconclusive
Cc1c(C(=O)N(Cc2ccco2)Cc2cccs2)oc2ccccc12	none (no result: Shiga inhibitor, CHX counter)
Cc1ccc(-c2nnnn2CS(=O)(=O)c2ccccc2)cc1	CHX counter 19
COc1cc([N+](=O)[O-])ccc1NC(=O)NNC(=O)c1sccc1C	MARV entry inh inconclusive, Shiga inhibitor 34.7, CHX counter 26.1
CCn1c(-c2ccc(F)cc2)cnc1SCC(=O)N1CCCCC1C (stereo not drawn)	Shiga inhibitor 92.8, CHX counter 41.1 (no result: FMDV antiviral, MARV entry inh, HCV inhibitor, Lassa entry inh)
OC(COc1ccc(OCc2ccccc2)cc1)CN1CCCCC1 (stereo not drawn)	MARV entry inh inconclusive, Shiga inhibitor 73.8, HCV inhibitor inconclusive, CHX counter 30.9 (no result: FMDV antiviral)
CC(C)(C)NC(=O)CCc1ncc(C(F)(F)F)cc1Cl	Lassa entry inh inconclusive
CC(C)C(NC(=O)c1ccc(Cl)cc1Cl)C(=O)N1CCC1 (stereo not drawn)	none (no result: Shiga inhibitor, CHX counter)
Cc1ccc(S(=O)(=O)CC(C)(O)CS(=O)(=O)c2ccc(C)cc2)cc1	none
CCCC(=O)Nc1ccc(NC(=O)c2cc3ccccc3o2)c(OC)c1	HCV inhibitor inconclusive, CHX counter 38.2 (no result: Shiga inhibitor)
Cc1nn(Cc2c(F)c(F)c(F)c(F)c2F)c(C)c1NC(=O)c1ccc(COc2ccccc2Cl)o1	MARV entry inh inconclusive, HCV inhibitor 16µM, Lassa entry inh inconclusive
C[C@@H]1CN([C@H](C)CO)C(=O)CCCn2cc(nn2)CO[C@H]1CN(C)C(=O)Nc1ccc2c(c1)OCCO2	none (no result: MARV entry inh, Shiga inhibitor, HCV inhibitor, CHX counter, Lassa entry inh)
COc1cc(NC(=S)Nc2ncccc2C)cc(OC)c1OC	CHX counter 20.4 (no result: MARV entry inh, Lassa entry inh)
NC(=O)c1c(NC(=O)c2cnccn2)sc2c1CCCC2	MARV entry inh inconclusive, CHX counter 16.4
CCOC(=O)C(=NCCCN(C)C)NNc1cc(C(F)(F)F)ccc1Cl	none
O=C(O)c1cc(-c2ccc(Br)s2)nc2ccccc12	Shiga inhibitor 34.1, CHX counter 17.1 (no result: MARV entry inh, Lassa entry inh)
O=C1c2ccccc2CN1CCNS(=O)(=O)c1ccc(Cl)cc1	none
C=CCSc1ncc(-c2ccccc2)cn1	Shiga inhibitor 62.8, CHX counter 35.2
O=C(NCCCN1CCCC1=O)Nc1ccc(Br)cc1Cl	Shiga inhibitor 38, CHX counter 28 (no result: MARV entry inh, Lassa entry inh)
COc1cc(NC(=O)c2ccccc2)ccc1NC(=O)c1cc2ccccc2o1	MARV entry inh inconclusive, HCV inhibitor inconclusive
CCCn1c(SCc2ccc(Cl)cc2)nc2c1c(=O)[nH]c(=O)n2C	FMDV antiviral inconclusive, Lassa entry inh 16µM
COc1cc(-c2c(-c3ccc4c(c3)OCO4)noc2-c2ccsc2)ccc1F	CHX counter 15 (no result: MARV entry inh, Lassa entry inh)
COc1ccccc1OCCNC(=O)c1cccc(S(=O)(=O)N2CCN(C)CC2)c1	MARV entry inh inconclusive (no result: HCV inhibitor)
O=C(CSc1nc(-c2ccc(F)cc2)cc(C(F)(F)F)n1)NCc1ccccc1	MARV entry inh inconclusive, Lassa entry inh inconclusive (no result: Shiga inhibitor, HCV inhibitor, CHX counter)
CCN(CC)S(=O)(=O)c1ccc(/C=C/C(=O)Nc2ccc(F)c(F)c2F)cc1	FMDV antiviral inconclusive, MARV entry inh inconclusive, Shiga inhibitor 38.1, HCV inhibitor 1.41µM, CHX counter 35.9, Lassa entry inh inconclusive
COc1ccc(C(=O)Nc2ccccc2C(=O)Nc2ccncc2)cc1	MARV entry inh inconclusive, HCV inhibitor inconclusive, CHX counter 25
COc1ccc(NC(=O)/C=C/c2ccc(C)o2)cc1S(=O)(=O)N1CCOCC1	MARV entry inh inconclusive
O=C(N/N=C/c1cccc(Oc2ccccc2)c1)c1cccc(O)c1	MARV entry inh inconclusive, Shiga inhibitor 58, CHX counter 35
CCn1c(C)nnc1SCC(=O)NC1CCCCCC1	none
Cc1ccc2oc(-c3ccc(C)c(NC(=S)NC(=O)c4cccs4)c3)nc2c1	Shiga inhibitor 10.1, HCV inhibitor inconclusive, CHX counter 44.7 (no result: MARV entry inh, Lassa entry inh)
Cc1cc(C)nc(SCC(=O)N/N=C/c2cccn2-c2ccc(O)cc2)n1	none
CCCCOc1ccc(N(CC(=O)NC2CCCC2)C(=O)CCC(=O)Nc2ccccn2)cc1	MARV entry inh inconclusive
N#Cc1ccccc1NC(=O)C1SC(=Nc2ccccc2)C(C(=O)Nc2ccc(Cl)cc2)=C1N (stereo not drawn)	HCV inhibitor 10µM, Lassa entry inh inconclusive
Cc1cc(C)nc(N2CCN(c3ccc(F)cc3)CC2)n1	HCV inhibitor 10µM (no result: MARV entry inh, Lassa entry inh)
Cn1c(CNc2ccccn2)c(C#N)c2ccccc21	HCV inhibitor 11µM
CC(C)c1cccc(C(C)C)c1NC(=O)COC(=O)c1ccc(OCC(=O)Nc2cccc(C(F)(F)F)c2)cc1	none
Cc1cccc2c(=O)c(-c3ccc(Cl)cc3)c(NC(=O)c3ccco3)oc12	Shiga inhibitor 24, CHX counter 16 (no result: MARV entry inh, Lassa entry inh)
C=CCN1c2ccccc2[C@]23C[C@@H](C(=O)OC)N(C(=O)Nc4ccc(C(F)(F)F)cc4)C2=NC(C(=O)OC)=C(C(=O)OC)[C@H]13	none (no result: FMDV antiviral, Shiga inhibitor, HCV inhibitor, CHX counter, Lassa entry inh)
CCOC(=O)c1ccc(C(=O)NNC(=O)C2C3C=CC(C3)C2C(=O)O)cc1 (stereo not drawn)	none (no result: MARV entry inh, Lassa entry inh)
Cc1ccc(C(=O)OCC(=O)N2C(C)CCCC2C)s1 (stereo not drawn)	MARV entry inh inconclusive (no result: Shiga inhibitor, CHX counter)
N#C/C(=C\c1ccccc1)C(=O)Nc1nncs1	none
CCCCn1c(=O)[nH]c2nc3cc(N)ccc3nc2c1=O	Shiga inhibitor 81, CHX counter 80, Lassa entry inh inconclusive
